Laboratory results published in PubChem BioAssay (NCI).
This is part of a sample that, as a whole, favours compounds with a hit. Of some 83,000 tested, about 20% had one in any assay.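 Negative percent growth values reflect cell death: -40 means 40% of the cells present at the start died, and -100 means all died.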 A number with no mark means an inactive call. The source made the active and inactive calls. The calls were made as follows: active = growth percent below 10; inactive = the rest.

Legend:
Assay in all cases: NCI-60 one-dose screen, 48 h (100 = growth as untreated, 0 = no growth, -100 = all killed)
Conditions in all cases: 10 µM unless noted
NCI-H23 lung = tested on: NCI-H23 lung
NCI-H226 lung = tested on: NCI-H226 lung
NCI-H322M lung = tested on: NCI-H322M lung
HOP-62 NSCLC = tested on: HOP-62 NSCLC
NCI-H460 lung = tested on: NCI-H460 lung
HOP-92 NSCLC = tested on: HOP-92 NSCLC
NCI-H522 lung = tested on: NCI-H522 lung
A549/ATCC NSCLC = tested on: A549/ATCC NSCLC
786-0 renal = tested on: 786-0 renal
COLO 205 colon = tested on: COLO 205 colon
DU-145 prostate = tested on: DU-145 prostate
K-562 leukemia = tested on: K-562 leukemia
MALME-3M melanoma = tested on: MALME-3M melanoma
MDA-MB-231 breast = tested on: MDA-MB-231 breast
RXF 393 renal = tested on: RXF 393 renal
SF-268 CNS = tested on: SF-268 CNS
SF-295 CNS = tested on: SF-295 CNS
SF-539 CNS = tested on: SF-539 CNS
UACC-257 melanoma = tested on: UACC-257 melanoma
M14 melanoma = tested on: M14 melanoma

| Structure (SMILES) | growth (NCI-H23 lung) | growth (NCI-H226 lung) | growth (NCI-H322M lung) | growth (HOP-62 NSCLC) | growth (NCI-H460 lung) | growth (HOP-92 NSCLC) | growth (NCI-H522 lung) | growth (A549/ATCC NSCLC) | growth (786-0 renal) | growth (COLO 205 colon) | growth (DU-145 prostate) | growth (K-562 leukemia) | growth (MALME-3M melanoma) | growth (MDA-MB-231 breast) | growth (RXF 393 renal) | growth (SF-268 CNS) | growth (SF-295 CNS) | growth (SF-539 CNS) | growth (UACC-257 melanoma) | growth (M14 melanoma) |
| --- | --- | --- | --- | --- | --- | --- | --- | --- | --- | --- | --- | --- | --- | --- | --- | --- | --- | --- | --- | --- |
| COc1ccc(/C=C2\COc3ccc(O)c(O)c3C2=O)c(OC)c1OC | 38.6% | 63.9% | 56.2% | 17.7% | 24.9% | 38.9% | -45.2% (active) | 43.1% | 28% | 72.3% | 13.9% | 9.86% (active) | 24.2% | -2.18% (active) | 50.8% | 48% | 91.7% | -9.26% (active) | 45.6% | 38.4% |
| CCOC(=O)c1c(-c2ccc(C)cc2)c(C#N)c(=O)n(-c2cccc(C(F)(F)F)c2)c1N | 98.6% | 100% | 103% | 99.8% | 104% | 90.9% | 94.6% | 101% | 102% | 106% | 108% | 97.8% | 99.4% | 97.9% | 101% | 97% | 100% | 97.2% | 101% | 106% |
| O=C1/C(=C/c2ccc(F)c(F)c2)CN(C(=O)C(Cl)Cl)C/C1=C\c1ccc(F)c(F)c1 | -81.2% (active) | -17% (active) | -86% (active) | -57.7% (active) | -71.9% (active) | -62.6% (active) | -81.8% (active) | -52.1% (active) | -96% (active) | -85.8% (active) | -98.1% (active) | -19.4% (active) | -80.2% (active) | -73.7% (active) | -93.1% (active) | -39.4% (active) | -96.8% (active) | -98.9% (active) | -74.8% (active) | -90.1% (active) |
